Assay results reported in PubChem BioAssay AID686979 (National Center for Advancing Translational Sciences (NCATS), 2013).
The whole screen tested about 420,000 compounds, of which about 50,000 (12%) were called active. Another 26% or so got no clear call; they are omitted. Calls follow the shape of the dose curve; as a rule, active = well fitted inhibition curve with a large enough effect; inconclusive = small, poorly fitted or top-dose-only effect; inactive = flat fitted curve, though single readings scatter. Shown is part of a subset that was picked to be rich in actives. Entries that show only a call come without a potency.

Assay: qHTS for Inhibitors of human tyrosyl-DNA phosphodiesterase 1 (TDP1): qHTS in cells in presence of CPT; also: nearly all actives have a fitted effect of over 55% in size
Conditions: chicken DT40 Tdp1-/-;hTDP1 cells + 20 nM CPT, ATP luminescence, 48 h; series mostly up to 46.2 µM
Procedure, shortened: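 Chicken DT40 Tdp1-/- cells stably complemented with human TDP1 were seeded at 400 cells/well in medium containing 20 nM camptothecin, exposed to pin-transferred compounds, and grown at 37 °C for at least 48 hr. Viability was read as ATP luminescence.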
Potency is read from the fitted curve at half-maximal effect.

Compound	Potency	activity change, negative = growth inhibition
CCN(CC(=O)Nc1ccc(OC)cc1)C(=O)c1ccc(=O)n(Cc2ccccc2)n1	inactive	–
Cc1cc(/C=C2\SC(=O)N(C)C2=O)c(C)n1-c1cccc(C(=O)O)c1	inactive	–
CCC1(CC)NC(=O)N(Cc2nc3ccccc3s2)C1=O	inactive	–
COc1cc(C(=O)Nc2cc(C(F)(F)F)ccc2N2CCOCC2)ccc1O	inactive	–
COc1ccc(CNc2nc(NCc3ccc(OC)cc3)c3ncn(C4CCCC4)c3n2)cc1	3.26 µM (active)	–
O=C(CN1CCN(c2ccc(Cl)cc2)CC1)c1ccccc1	inactive	–
COc1ccc(-c2noc(CCC(=O)N(C)c3ccccc3C)n2)cc1	inactive	–
COc1ccccc1N1CCN(CC(=O)NCCc2ccc(S(N)(=O)=O)cc2)CC1	inactive	–
COc1ccccc1OCCn1c(SCC(N)=O)nc2ccccc21	inactive	–
COc1cc(OC)c(NC(=O)C2CCCN2C(=O)OCc2ccccc2)cc1Cl (stereo not given)	inactive	–
O=C(Nc1ccccc1C(=O)NCC1CCCO1)c1ccccc1F (stereo not given)	inactive	–
CC1CCN(S(=O)(=O)c2nnc(NC(=O)COc3ccccc3F)s2)CC1	inactive	–
C/C=C(\C)C(=O)OC1C(OC(=O)C2(C)OC2C)c2cc3ccc(=O)oc3cc2OC1(C)C (stereo not given)	–	14.7% [at 9.04 µM] (inactive)
O=C(CCS(=O)(=O)c1ccccc1Cl)Nc1ccc(S(=O)(=O)Nc2ncccn2)cc1	inactive	–
Cc1onc(-c2ccccc2)c1C(=O)N=C(N)c1ccc(Cl)cc1	inactive	–
CC(C)NC(=O)c1nn(-c2ccccc2F)nc1CO	inactive	–
O=[N+]([O-])c1ccc(NC(=S)N2CCN(c3ccccn3)CC2)cc1	16.4 µM (active)	–
N/C(Cc1ccc([N+](=O)[O-])cc1)=N\OC(=O)C1CCCCC1	inactive	–
CC(=O)Nc1cccc(NC(=O)CSc2nccn2Cc2ccc(F)cc2)c1	inactive	–
Cc1cc(C(=O)CCl)c(C)n1CC1COc2ccccc2O1 (stereo not given)	2.06 µM (active)	–
Cc1ccsc1C(=O)N[C@@H](C)c1nnc2ccccn12	inactive	–
O=C(NCCCCCCCCCNC(=O)C(F)(F)F)C(F)(F)F	inactive	–
O=C(CN1C(=O)C2C3C=CC(C3)C2C1=O)NCC1COc2ccccc2O1 (stereo not given)	inactive	–
COc1ccc(-c2cc(C(=O)N(C)Cc3ccc(OC)c(OC)c3OC)c3ccccc3n2)cc1OC	16.4 µM (active)	–
Cc1ccc2[nH]c(C)c(CCNC(=O)NC3CCCCC3)c2c1	inactive	–

Compound	Potency	activity change, negative = growth inhibition
CCc1cc(=O)oc2cc(C)cc(OCC(=O)N3CCC[C@@H]3C(=O)O)c12	inactive	–
Cc1cc(C(F)(F)F)nc(SCC(=O)Nc2nccs2)n1	inactive	–
O=C1CN(C(=O)COC(=O)/C=C/c2ccc(F)cc2)c2ccccc2N1	inactive	–
O=[N+]([O-])c1cccc(S(=O)(=O)NCc2ccccn2)c1	inactive	–
Cc1cc(C)c(C#N)c(SCc2[nH]nc3c2C(c2ccccc2)C(C#N)=C(N)O3)n1 (stereo not given)	inactive	–
COc1ccc(NC(=O)CCN2CCCC2)c(OC)c1	inactive	–
COc1ccc(NC(C)=O)cc1NC(=O)CN1CCN(C2c3ccccc3-c3ccccc32)CC1	inactive	–
CC1CCC(N2CC(=O)N(CCC3=CCCCC3)C(c3ccc(F)cc3)C2=O)CC1 (stereo not given)	13 µM (active)	–
Cn1c(-c2ccccc2)c[n+]2c1CCCCC2	inactive	–
CCCCn1c(N)c(N(CC(C)C)C(=O)c2cccc(S(=O)(=O)N3CC(C)OC(C)C3)c2)c(=O)[nH]c1=O (stereo not given)	inactive	–
CCCc1cc(=O)oc2c(C)c(OCC(=O)NCc3ccccn3)ccc12	inactive	–
CCN1C(=O)C(=O)N(CC(=O)Nc2cc(C)ccc2C)C1=O	inactive	–
CCn1ccnc1CNC(=O)CC1C(=O)NCCN1Cc1ccc(F)cc1Cl (stereo not given)	inactive	–
CCOc1cc(/C=C(\C#N)c2nc(-c3cccs3)c(NC(C)=O)s2)ccc1O	2.31 µM (active)	–
CCOC(=O)c1c(NC(=O)NC(C)(C)C)sc2c1CCN(C)C2	inactive	–
O=C(CSc1nc(-c2ccco2)cc(C(F)(F)F)n1)N1CCc2ccccc2C1	inactive	–
Cc1c(C(=O)N(C)C)sc2c1c(=O)n(-c1ccc(F)cc1)c(=O)n2CC(=O)N(C)c1ccccc1	inactive	–
Cc1cccc(CS(=O)(=O)c2ncc(Cl)c(C(=O)Nc3ccc(F)cc3)n2)c1	1.3 µM (active)	–
Nn1c(SCC(=O)Nc2nccs2)nnc1-c1ccco1	inactive	–
Cc1ccc2nc(COc3ccccc3NC(=O)Nc3ccc(F)c(Cl)c3)cc(=O)n2c1	11.6 µM (active)	–
CN=C1SC(CC(=O)Nc2ccc(C(=O)O)cc2)C(=O)N1C (stereo not given)	inactive	–
COC(=O)c1ccc(CN2CCC(CO)(Cc3ccc(OC)cc3)CC2)cc1	inactive	–
Cc1oc(-c2ccccc2F)nc1CS(=O)CC(=O)NCCN1CCCCC1C (stereo not given)	inactive	–
Oc1ccc(Br)cc1C=Nc1ccc2[nH]ncc2c1	inactive	–
Cc1ccc(C)c(NS(=O)(=O)c2c(C)[nH]c(C)c2C(=O)N2CCCCC2)c1	inactive	–

Compound	Potency	activity change, negative = growth inhibition
COc1ccccc1Nc1nnc(SC(C)C(=O)NC2CC2)s1 (stereo not given)	inactive	–
CS(=O)(=O)Nc1cccc(C2=NN(S(=O)(=O)c3ccccc3)C(c3cccs3)C2)c1 (stereo not given)	inactive	–
Cc1cc(NS(=O)(=O)c2ccc(NC(=O)c3cccnc3)cc2)nc(C)n1	inactive	–
O=C(CNC(=O)c1ccc(Br)o1)Nc1ccccc1	inactive	–
O=C(COC(=O)c1ccc([N+](=O)[O-])o1)NC12CC3CC(CC(C3)C1)C2	inactive	–
NC(=O)Cn1nc([N+](=O)[O-])nc1Oc1ccc(Br)cc1	inactive	–
O=C(c1ccc(Cl)c(S(=O)(=O)N2CCCCCC2)c1)N1CCN(c2ccc(O)cc2)CC1	18.4 µM (active)	–
COC(=O)CC(CC(=O)OC)n1cccc1	inactive	–
O=C(c1ccc(Cl)c(S(=O)(=O)N2CCCCC2)c1)N1CCCCCC1	inactive	–
COc1ccc(CCNCc2c(-c3ccccc3)n(C)c3ccccc23)cc1	16.4 µM (active)	–
CCOc1ccccc1CNC(=O)c1ccc2c(c1)nc1n2CCC(C)C1 (stereo not given)	inactive	–
O=C(COC(=O)c1ccc(O)cc1O)NNC(=O)c1cccs1	inactive	–
CCOC(=O)[C@]12CCCC=C1N(CCC1=CCCCC1)C(=O)[C@H](CC(=O)N1CCOCC1)C2	inactive	–
CN1CCN(/N=C/c2ccc(C#N)cc2)CC1	inactive	–
COc1ccccc1CNC(=O)c1cc(-c2cc(F)ccc2OC)n[nH]1	inactive	–
COc1ccc(CS(=O)/C(Cl)=C(/Cl)C(=O)Nc2ccc(OC)nc2)cc1 (stereo not given)	0.0184 µM (active)	–
O=C(NCCN1CCOCC1)/C(=C/c1ccc(F)cc1)NC(=O)c1ccccc1	inactive	–
CCCCC(O)C1=C[N+](=O)CC=C1 (stereo not given)	inactive	–
Cc1ccc2c(c1)C(c1ccccc1)N(C(=O)c1ccc(F)cc1)CC(=O)N2 (stereo not given)	inactive	–
CCC1NC(=O)c2cccnc2-n2c1nc1ccc(C)cc1c2=O (stereo not given)	inactive	–
COC(=O)c1ccccc1NC(=O)C1CCN(S(=O)(=O)c2cc(OC)ccc2OC)CC1	23.1 µM (active)	–
Oc1ccc(Cl)cc1/C=N/c1nc2ccccc2[nH]1	inactive	–
COc1ccc2c(c1)O/C(=C\c1ccccc1O)C2=O	inactive	–
CCc1cnc2c(c1SCC(=O)N1CCC(C)CC1)c(=O)n(C)c(=O)n2C	20.6 µM (active)	–
COC(=O)/C(=C1\Oc2ccc(C(C)(C)C)cc2S1)C(F)(F)F	inactive	–

Compound	Potency	activity change, negative = growth inhibition
O=C(OC1CC2CC1[C@H]1CCCCN1C2=O)N1CCOCC1 (stereo not given in full)	inactive	–
O=C(O)/C=C/C(=O)NNc1ccc([N+](=O)[O-])cc1	20.6 µM (active)	–
Cc1nn(C)cc1N1C(=O)c2cccc3c(N)ccc(c23)C1=O	inactive	–
O=C(CC1Oc2ccccc2NC1=O)NCCCN1CCN(Cc2ccccc2)CC1 (stereo not given)	inactive	–
Cc1ccc(S(=O)(=O)N(Cc2nc(-c3ccc(Cl)cc3)no2)C2CCCCC2)cc1	16.4 µM (active)	–
Cc1ccsc1C1C(C#N)=C(N)OC2=C1C(=O)CC(C)(C)C2 (stereo not given)	inactive	–
Cc1c(NC(=O)Nc2cccc([N+](=O)[O-])c2)c(=O)n(-c2ccccc2)n1C	inactive	–
O=C(N/N=C/c1cccnc1)c1cc2ccccc2cc1O	inactive	–
COC(=O)C1CCCCN1C(=O)c1ccc(OC2CCN(C(C)=O)CC2)c(OC)c1 (stereo not given)	inactive	–
Cc1ccc(NC(=O)CCC(=O)N/N=C/c2ccco2)c(C)c1	inactive	–
CCC(CC)C(=O)N1CC(=O)Nc2ccc(Br)cc2C1c1ccccc1 (stereo not given)	23.1 µM (active)	–
CCN(CC)c1ccc(/C=N/Nc2nc(C)cc(C)n2)c(O)c1	4.11 µM (active)	–
O=C(c1cccc(Cn2cccn2)c1)N1CCOc2c(cc(-c3csc4ccccc34)cc2OC2CCOC2)C1 (stereo not given)	18.4 µM (active)	–
O=C(CSc1nc2ccccc2[nH]1)Nc1nc(-c2ccccc2)c(-c2ccccc2)o1	inactive	–
Cc1cc(C(=O)N/N=C/c2ccccn2)c2ccccc2n1	inactive	–
COc1ccc(OCC(O)CN(C)C(=O)C(C)Oc2ccccc2)cc1 (stereo not given)	inactive	–
CC(=O)NN=C(C)c1ccc(NC(=O)C2CC2)cc1	inactive	–
O=C(/C=C/c1ccc(Cl)cc1)Nc1ccc(S(=O)(=O)Nc2ncccn2)cc1	inactive	–
COCc1c(C(=O)OCC(=O)Nc2ccc(OC(F)F)cc2)oc2ccccc12	inactive	–
Cc1ccsc1C(=O)NCCc1ccco1	inactive	–
CCCCN1C(N)=NC[C@@H]1CC1CCCCC1	23.1 µM (active)	–
COc1ccc(Cl)cc1NC(=O)CCN1CCOCC1	inactive	–
COc1ccc(/C=C2/CCCc3ccccc3C2=O)cc1	5.8 µM (active)	–
COc1ccc(NC(=O)C(C)N2c3cccc4cccc(c34)S2(=O)=O)c(OC)c1 (stereo not given)	inactive	–
C/C(=N\OCC(=O)Nc1ccc(Br)cc1)c1cccs1	inactive	–
